Data reported in PubChem BioAssay (NCATS).
Several values for one entry are separate records, joined by “and”; a condition that tells them apart may be missing. Equal entries are not always repeated. Results filed as inconclusive are left out. Where a call stands in place of a potency, no number is given. Values without a mark were called inactive. Activity calls are given as the source filed them. Calls follow the shape of the dose curve; as a rule, active = well fitted curve in the direction sought with a large enough effect; inconclusive = small, poorly fitted or top-dose-only effect, or another doubt; inactive = no such curve, though single readings can be large; an effect the other way counts as inactive or inconclusive.

What was measured:
[1] = Viability qHTS for spleen associated tyrosine kinase inhibitor (SYKi) naive MV4-11 cells (AID 1963823); details: MV4-11 AML viability, CellTiter-Glo luminescence, 72 h; series mostly up to 45 µM; also: nearly all actives have a fitted effect of over 40% in size
Procedure, shortened: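 Viability of MV4-11 AML cells lacking prior SYK inhibitor exposure is scored by CellTiter-Glo luminescence following 72 hr compound incubation at 37 C, 5% CO2, seeded at 500 cells per well.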

[2] = Viability qHTS for spleen associated tyrosine kinase inhibitor (SYKi) drug resistant MV4-11 cells (AID 1963824); details: SYKi-resistant MV4-11 viability, CellTiter-Glo, 72 h; series mostly up to 45 µM; also: nearly all actives have a fitted effect of over 35% in size
Procedure, shortened: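 CellTiter-Glo luminescence, read 10 min after reagent addition, reports viability after a 72 hr compound exposure. Cells are an MV4-11 line made resistant to SYK inhibition, seeded at 500 per well onto compound-containing plates.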

[3] = Quantitative highthroughput screen to assess conditional lethalithy of NOMO1 cells grown in RPMI1640 with untreated serum (RPMI+s) (AID 1963876); details: NOMO1 AML cells in RPMI+serum, CellTiter-Glo viability, 48 h; series mostly up to 45.8 µM; also: nearly all actives have a fitted effect of over 35% in size
Procedure, shortened: (§1)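 Each medium arm—HPLM with 10% dialyzed FBS, or RPMI1640 with 5 mM glucose and 10% untreated or dialyzed FBS—was screened against an 11-point, 3-fold compound titration for 48 h at 37 °C, with CellTiter-Glo luminescence as endpoint.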

[4] = Quantitative highthroughput screen to assess conditional lethalithy of NOMO1 cells grown in RPMI1640 with dialyzed fetal bovine serum (RPMI+ds) (AID 1963877); details: NOMO1 in RPMI+dialyzed FBS viability, ATP luminescence, 48 h; series mostly up to 45.8 µM; also: nearly all actives have a fitted effect of over 30% in size
Procedure, shortened: as §1

[5] = Quantitative highthroughput screen to assess conditional lethalithy of NOMO1 cells grown in Human Plasma-Like Medium with dialyzed fetal bovine serum (HPLM+ds) (AID 1963878); details: NOMO1 AML cells in HPLM+ds, CellTiter-Glo viability, 48 h; series mostly up to 45.8 µM; also: nearly all actives have a fitted effect of over 35% in size
Procedure, shortened: as §1

[6] = Quantitative highthroughput screen to assess conditional lethalithy of P12 Ichikawa cells grown in Human Plasma-Like Medium with dialyzed fetal bovine serum (HPLM+ds) (AID 1963879); details: ATP luminescence, 48 h; Potency: viability; series mostly up to 45.8 µM; also: nearly all actives have a fitted effect of over 35% in size
Procedure, shortened: as §1

[7] = Quantitative highthroughput screen to assess conditional lethalithy of P12 Ichikawa cells grown in RPMI1640 with dialyzed fetal bovine serum (RPMI+ds) (AID 1963880); details: ATP luminescence, 48 h; Potency: P12-Ichikawa viability; series mostly up to 45.8 µM; also: nearly all actives have a fitted effect of over 35% in size
Procedure, shortened: as §1

[8] = Quantitative highthroughput screen to assess conditional lethalithy of P12 Ichikawa cells grown in RPMI1640 with untreated serum (RPMI+s) (AID 1963881); details: ATP luminescence, 48 h; Potency: viability; series mostly up to 45.8 µM; also: nearly all actives have a fitted effect of over 35% in size
Procedure, shortened: as §1

[9] = Quantitative highthroughput screen to assess conditional lethalithy of SEM cells grown in Human Plasma-Like Medium with dialyzed fetal bovine serum (HPLM+ds) (AID 1963882); details: SEM B-ALL cells in HPLM+ds, CellTiter-Glo viability, 48 h; series mostly up to 45.8 µM; also: nearly all actives have a fitted effect of over 35% in size
Procedure, shortened: as §1

[10] = Quantitative highthroughput screen to assess conditional lethalithy of SEM cells grown in RPMI1640 with unreated serum (RPMI+s) (AID 1963883); details: SEM B-ALL cells, CellTiter-Glo viability, 48 h; series mostly up to 45.8 µM; also: nearly all actives have a fitted effect of over 35% in size
Procedure, shortened: as §1

[11] = Quantitative highthroughput screen to assess conditional lethalithy of SEM cells grown in RPMI1640 with dialyzed fetal bovine serum (RPMI+ds) (AID 1963884); details: SEM B-ALL cells, RPMI+dialyzed FBS, CellTiter-Glo viability, 48 h; series mostly up to 45.8 µM; also: nearly all actives have a fitted effect of over 35% in size
Procedure, shortened: as §1

[12] = Cellular viability qHTS for adrenocortical cancer (ACC) cell line SW-13 (AID 1963989); details: SW-13 ACC cells viability, CellTiter-Glo, 48 h; activity (max response): hits give low values; also: nearly all actives have a fitted effect of over 65% in size;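 as to activity (max response): cells grown in serum-free medium with ITS supplement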
Procedure, shortened: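 SW-13 cells in ITS-supplemented serum-free DMEM were plated overnight, then exposed for 48 h at 37C to compound titrations (up to 46 uM final). Viability was read by CellTiter-Glo luminescence; four-parameter logistic fits gave IC50 and efficacy.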

[13] = Cellular viability qHTS for adrenocortical cancer (ACC) cell line NCI-H295R (AID 1963990); details: CellTiter-Glo ATP luminescence, 48 h; series mostly up to 46.1 µM; also: nearly all actives have a fitted effect of over 60% in size
Procedure, shortened: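 Luminescent ATP read-out (CellTiter-Glo, 20 min RT) after 48 h drug exposure of NCI-H295R cells; a titration up to 46 uM final. Data normalized to doxorubicin (100% inhibition) and DMSO (0%); 4-parameter fit gives IC50, max response.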
Potency is read from the fitted curve at half-maximal effect.

Structure (SMILES) | Potency [1] | Potency [2] | Potency [3] | Potency [4] | Potency [5] | Potency [6] | Potency [7] | Potency [8] | Potency [9] | Potency [10] | Potency [11] | activity (max response) [12] | Potency [13] | Potency [12]
O=C(c1ccc(F)cc1)C1CCN(CCn2c(=O)[nH]c3ccccc3c2=O)CC1 | inactive | 16.8 µM (active) | inactive | inactive | inactive | inactive | inactive | inactive | inactive | inactive | inactive | -13.7% | inactive | 
CC(=O)Nc1ccc([C@H](C)C(=O)Nc2ncc(C(C)C)s2)cc1 | 1660 nM (active) | 4.61 µM (active) | 4690 nM (active) | 8330 nM (active) | 7430 nM (active) | 11800 nM (active) | 10500 nM (active) | 11800 nM (active) | 6620 nM (active) | 7430 nM (active) | 7430 nM (active) |  | 3.55 µM (active) | 1.26 µM (active)
COC(=O)Nc1ccc(-c2nc(N3CCOCC3)c3cnn(C4CCN(Cc5cccnc5)CC4)c3n2)cc1 | 517 nM (active) | 0.58 µM (active) | 4690 nM (active) | 1870 nM (active) | 1050 nM (active) | 5900 nM (active) | 1480 nM (active) | 469 nM (active) | 662 nM (active) | 296 nM (active) | 372 nM (active) |  | 5.01 µM (active) | 12.6 µM (active)
Cc1noc(-c2ccc(CSCCC(=O)O)cc2)c1NC(=O)OC(C)c1ccccc1Cl (stereo unspecified) | inactive | inactive | inactive | inactive | inactive | 18700 nM (active) | inactive | inactive | inactive | inactive | inactive | -1.37% | inactive | 
CCN(CC)C(=S)SSC(=S)N(CC)CC | 1570 nM (active) | 1.4 µM (active) and 5.31 µM (active) and 833 nM (active) | 2960 nM (active) | 2960 nM (active) | 3320 nM (active) | 2960 nM (active) | 2960 nM (active) | 2960 nM (active) | 833 nM (active) | 1050 nM (active) | 662 nM (active) |  | 44.7 µM (active) | 16.4 µM (active) and 25.1 µM (active)
CC(C)C[C@H](NC(=O)[C@H](CCc1ccccc1)NC(=O)CN1CCOCC1)C(=O)N[C@@H](Cc1ccccc1)C(=O)N[C@@H](CC(C)C)C(=O)[C@@]1(C)CO1 | 3 nM (active) | 10.6 nM (active) and 4.7 nM (active) | 37.2 nM (active) | 37.2 nM (active) | 37.2 nM (active) | 33.2 nM (active) | 23.5 nM (active) | 20.9 nM (active) | 13.2 nM (active) | 8.3 nM (active) | 13.2 nM (active) |  | 65.1 nM (active) and 63.1 nM (active) | 103 nM (active) and 112 nM (active)
CC(C)(C#N)c1cc(Cn2cncn2)cc(C(C)(C)C#N)c1 | inactive | inactive | inactive | inactive | inactive | inactive | inactive | inactive | inactive | inactive | inactive | 5.22% | inactive | 
COc1cccc(OC)c1-c1cc(C(=O)NC2(C(=O)O)C3CC4CC(C3)CC2C4)nn1-c1ccnc2cc(Cl)ccc12 (stereo unspecified) | 9340 nM (active) | 5.9 µM (active) | inactive | inactive | inactive | inactive | inactive | inactive | inactive | inactive | inactive | -4.12% | inactive | 
Cc1ncc([N+](=O)[O-])n1CCO | inactive | inactive | inactive | inactive | inactive | inactive | inactive | inactive | inactive | inactive | inactive | -0.254% | inactive | 
CCCS(=O)(=O)Nc1ccc(F)c(C(=O)c2c[nH]c3ncc(-c4ccc(Cl)cc4)cc23)c1F | 14800 nM (active) | 16.6 µM (active) | inactive | inactive | inactive | inactive | inactive | inactive | inactive | inactive | inactive | -1.45% | inactive | 
CC(C)(C)C(=O)Oc1ccc(S(=O)(=O)Nc2ccccc2C(=O)NCC(=O)O)cc1 | inactive | inactive | inactive | inactive | inactive | inactive | inactive | inactive | inactive | inactive | inactive | 1.32% and -4.44% | inactive | 
Oc1cc2c(cc1O)C1c3ccc(O)c(O)c3OCC1(O)C2 (stereo unspecified) | 16600 nM (active) | 14.8 µM (active) | inactive | inactive | inactive | inactive | inactive | inactive | inactive | inactive | inactive | -7.46% | inactive | 
